# SW480 rereplic – induces DNA re-replication in SW480 colon adenocarcinoma cells | SW480 DNA re-replication, Hoechst DNA content imaging, 48 h | actives 1.8% (n = 340,000) | Potency, µM (highest dose often 46.1 µM), hits mostly activators; further: nearly all actives have a fitted effect of over 55% in size
#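 Readout is total intensity of Hoechst-stained nuclei, excited at 405 nm and collected at 500-530 nm. Compound treatment lasted 48 hr at 37 C in 5% CO2 before staining.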
# TSG101-PTAP inh – blocks PTAP/TSG101 interaction to inhibit HIV-1 budding; Fluorescence polarization, FITC-PTAP peptide / Tsg101 binding; Potency, µM (top dose mostly 115 µM), most hits filed as inhibitors; 340,000 tested, under 10 active; active means well fitted inhibition curve with a large enough effect in the main read-out, with a control signal flat, not every such curve was filed as active; inconclusive means small, poorly fitted or top-dose-only effect, or effect the other way, or a change in a side signal; inactive means no such curve, though single readings can be large or run the other way
# Target sequence (Q99816 whole entry, looked up): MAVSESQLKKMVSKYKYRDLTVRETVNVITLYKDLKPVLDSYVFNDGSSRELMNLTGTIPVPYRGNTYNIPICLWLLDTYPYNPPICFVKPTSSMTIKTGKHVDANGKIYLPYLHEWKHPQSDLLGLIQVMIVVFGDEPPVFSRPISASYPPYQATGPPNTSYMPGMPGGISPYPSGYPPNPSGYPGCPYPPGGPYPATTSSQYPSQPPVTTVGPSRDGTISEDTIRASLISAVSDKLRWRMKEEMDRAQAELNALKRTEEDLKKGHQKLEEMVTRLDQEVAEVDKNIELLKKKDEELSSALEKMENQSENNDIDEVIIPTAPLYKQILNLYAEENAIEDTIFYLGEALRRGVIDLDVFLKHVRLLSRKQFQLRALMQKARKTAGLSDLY
#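 Tsg101 binding domain (10 uM final) was mixed with compound and a FITC-labeled PTAP peptide (50 nM final) in HEPES pH 7.5 buffer with NaCl, Tween 20, EDTA and TCEP; fluorescence polarization was read after 20 min at r.t.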
# KB-3-1 cytotox – KB-3-1 parental cell cytotoxicity; actives 1.4% (n = 400,000); Potency, µM (doses to about 46.1 µM), usual class: cytotoxic; KB-3-1 viability, CellTiter-Glo ATP luminescence, 72 h; further: nearly all actives have a fitted effect of over 60% in size
#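 Multi-concentration cytotoxicity screen in KB-3-1 cells grown in DMEM lacking phenol red with 10% FBS. After 72 h at 37 °C with compound, ATP-dependent luminescence was recorded.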
# RGS4 inh – human RGS4 inhibition | actives 0.039% (n = 390,000) | P49798 | Transcreener GDP fluorescence polarization, RGS4-accelerated GTP hydrolysis | Potency, µM (titrated, usually from 114 µM), usual class: inhibitors; further: nearly all actives have a fitted effect of over 75% in size
#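 MLSMR compounds (23 nl, pin-transferred) preincubated 10 min at room temperature with a 500nM (2x) first reagent, then RGS4 at 900nM (2x) plus Transcreener GDP mix added; fluorescence polarization (620/688 nm) read before and after 90 min at 30 °C.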
# KB-V1 cytotox – KB-V1 MDR subline cytotoxicity; KB-V1 MDR cells viability, CellTiter-Glo, 72 h; Potency, µM (highest dose often 46.1 µM), hits mostly cytotoxic; actives 3.4% (n = 400,000); AID 1347076; further: nearly all actives have a fitted effect of over 60% in size
#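 Potencies derive from concentration-effect curves fitted to normalized luminescence (CellTiter-Glo) of KB-V1 cells treated for 72 h at 37 degrees C in phenol-red-free DMEM containing 10% FBS.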
# MCF10A rerep – induces DNA re-replication in MCF 10a normal breast cells | MCF 10A DNA re-replication, Hoechst nuclear intensity, 48 h | actives 2.9% (n = 350,000) | Potency, µM (series often up to 46.1 µM), usual class: activators; further: nearly all actives have a fitted effect of over 50% in size
# A number is an active result; 0 = inactive; ? = inconclusive; - = no result shown; [ ] = remark or other dose. Sampled rows, rich in hits. Any-hit rate of the full collection: about 6.6%. Unless noted, the call rests on the fitted dose curve; in most records, active means well fitted curve in the direction sought with a large enough effect; inconclusive means small, poorly fitted or top-dose-only effect, or another doubt; inactive means no such curve, though single readings can be large; an effect the other way counts as inactive or inconclusive.
SMILES,SW480 rereplic,TSG101-PTAP inh,KB-3-1 cytotox,RGS4 inh,KB-V1 cytotox,MCF10A rerep
Cc1ccc(/C=C/C(=O)N2CCN(Cc3ccccc3)CC2)o1,0,0,0,0,13µM,0
COc1ccc(-c2cc(C(=O)OCC(=O)N3CCCCC3)c3ccccc3n2)cc1OC,0,0,0,0,3.7µM,?
CCOC(=O)c1cc(-c2ccc(F)cc2)n(CCC(=O)Nc2ccccc2OC)c1C,-,-,0,0,0,-
Cc1cc(SCC(=O)Nc2ncc(Cl)cc2Cl)nc2ccccc12,?,0,0,0,6.5µM,0
CCC(=O)c1ccc(OCc2ccccc2)c(OC)c1,0,0,0,0,?,0
O=C(NCc1ccco1)/C(=C/c1ccc(C(F)(F)F)cc1)c1nc2ccccc2[nH]1,21µM,0,?,0[11.4 µM],0,21µM
c1ccc(C2Nc3ccccc3Oc3ccccc32)cc1 (configuration not stated),0,0,0,0,0,0
CCc1cccc(CC)c1NC(=O)COC(=O)C1(c2ccc(Cl)cc2)CCCC1,0,0,0,0,4.61µM,0
CN=C1S/C(=C\c2ccc(N3CCCC3)c(F)c2)C(=O)N1C,13µM,0,0,0,?,23.1µM
CC1(C)Oc2ccc(NC(=O)C3COc4ccccc4O3)cc2O1 (configuration not stated),0,0,0,0,0,0
CN1CC(c2ccccc2)C2(SC(=S)N(Cc3ccco3)C2=O)C12C(=O)Nc1ccccc12 (configuration not stated),?,0,21µM,0,?,6.5µM
CCc1ccc(NC(=O)N(Cc2cccnc2)Cc2ccco2)cc1,0,0,0,0,14.6µM,0
Cc1cc(C(=O)CSc2nnc(NCc3ccccc3)s2)c(C)n1C,?,0,?,0,?,?
Cc1nn(-c2ccccc2)c(C)c1/C=N/NC(=O)CSc1nc2ccccc2c(=O)n1-c1ccc(Br)cc1,0,0,?,0,23µM,13µM
Cc1cc(=O)oc2cc(OCCCC[n+]3ccccc3)ccc12,0,0,0,0,0,0
CCN(Cc1ccccc1)C(=O)CN1C(=O)COc2ccc(S(=O)(=O)N3CCOCC3)cc21,-,-,-,0,-,-
COc1ccc(Oc2nc(SC)nc3ccsc23)cc1,?,0,?,0,?,?
c1ccc2sc(NC3=NCN(C4CCCCC4)CN3)nc2c1,0,0,0,0,0,0
CCOC(=O)C[n+]1cccc(Br)c1,-,-,0,-,0,-
COC(=O)c1ccc(Oc2cc(C)nc(SC)n2)cc1,0,0,5.8µM,0,4.6µM,3.7µM
C=CCOCCN(C)C1=NS(=O)(=O)c2cc([N+](=O)[O-])ccc21,9.2µM,0,?,0,0,?
Cc1nnc(SCC(=O)Nc2cccc(S(N)(=O)=O)c2)n1-c1ccccc1,0,0,0,0,0,0
Cc1ccc(C(=O)Nc2cccc3ccccc23)o1,5.2µM,0,0,0,0,?
O=C(CN1CCC(C(O)(c2ccccc2)c2ccccc2)CC1)Nc1ccccc1,0,0,0,0,?,0
COCCCNC(=S)N1CCN(c2nc(-c3ccccc3)cs2)CC1,0,0,0,0,0,15µM
SMILES,SW480 rereplic,TSG101-PTAP inh,KB-3-1 cytotox,RGS4 inh,KB-V1 cytotox,MCF10A rerep
CCSc1ncc(Cl)c(C(=O)Nc2sc3c(c2C(=O)OC)CCCC3)n1,-,-,0,-,?,-
COc1ccc(C2N3CC4(C)CN2CC(c2ccccc2)(C3)C4=O)cc1 (configuration not stated),-,-,0,0,0,-
Cc1[nH]c2ccccc2c1C(=O)CSc1nccc(=O)[nH]1,0,0,0,0,?,0
O=C(O)c1ccc2c3c(ncnc13)-c1ccccc1C2=O,?,0,?,0,0,2.3µM
COc1ccc(-n2ccn(Cc3ccccc3C)c(=O)c2=O)cc1,-,-,-,0,-,-
Cc1ccc(CSc2nnc(-c3ccc(NC(=O)CCc4ccccc4)cc3)n2C)cc1,-,-,0,-,0,-
